# Assay results reported in PubChem BioAssay (Tox21).
# Values joined by “and” are separate entries in the source; they are usually repeats but may differ in a detail not shown here. Equal entries are not always repeated. Results filed as inconclusive are left out. A call without a number means that no potency is given here. A structure can be active in one record and inactive in another. Active and inactive are the calls of the source. Unless noted, calls follow the shape of the full dose curve.
# Tests used:
# [1] = Nuclear factor erythroid 2-related factor 2/antioxidant responsive element (Nrf2/ARE) small molecule agonists: qHTS cell viability counter screen in human keratinocytes (AID 1919968; active = well fitted curve in the direction sought with a large enough effect in the repeat runs; an effect the other way counts as inactive or inconclusive; also: nearly all actives have a fitted effect of over 55% in size; also: potency is read from the fitted curve at half-maximal effect)
# Summary of the method: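 KeratinoSens HaCaT cells, 1,500/well, preincubated 5 h, then exposed to compounds in DMSO for 23 h at 37 C/5% CO2. Viability read as CellTiter-Fluor fluorescence after 1 h, in the same wells as the ARE-luciferase read.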
# [2] = Nuclear factor erythroid 2-related factor 2/antioxidant responsive element (Nrf2/ARE) small molecule agonists: luciferase reporter gene qHTS assay in human keratinocytes (AID 1919969); also: nearly all actives have a fitted effect of over 35% in size; also: potency is read from the fitted curve at half-maximal effect
# [3] = molecular target: KiSS-1 receptor (Homo sapiens) (UniProt Q969F8); assay: Human kisspeptin (KISS1R) small molecule agonists, calcium flux assay in KISS1R-HEK293 cells (AID 1920064; active = well fitted curve in the direction sought with a large enough effect in the repeat runs; an effect the other way counts as inactive or inconclusive)
# Chain of KiSS-1 receptor (Homo sapiens) (Q969F8 whole entry, looked up): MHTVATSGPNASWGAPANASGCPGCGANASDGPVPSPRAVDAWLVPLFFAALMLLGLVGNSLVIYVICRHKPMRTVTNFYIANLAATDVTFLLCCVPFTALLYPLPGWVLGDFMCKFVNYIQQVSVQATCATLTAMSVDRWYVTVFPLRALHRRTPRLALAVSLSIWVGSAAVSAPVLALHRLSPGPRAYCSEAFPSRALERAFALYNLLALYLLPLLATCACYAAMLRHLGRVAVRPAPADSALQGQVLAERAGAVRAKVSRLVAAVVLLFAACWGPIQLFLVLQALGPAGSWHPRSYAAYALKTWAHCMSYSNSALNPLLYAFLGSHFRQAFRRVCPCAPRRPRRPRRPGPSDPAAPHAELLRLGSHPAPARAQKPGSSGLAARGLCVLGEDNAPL
# Summary of the method: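 HEK293 cells stably expressing human KISS1R were loaded with calcium dye for 1 h at 37 C, then given compound; fluorescence (Ex/Em 480/540) was read kinetically for 3 min. Fifteen concentrations, triplicate.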
# [4] = G protein-coupled receptor (GPCR) small molecule agonists, calcium flux assay: HEK293 wild type cell line counter screen (AID 1920065)
# Summary of the method: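 Wild-type HEK293 cells plated 18 h, loaded with calcium dye 1 h at 37 C, then compounds added in agonist mode (ATP as positive control). Kinetic fluorescence Ex/Em 480/540 recorded 3 min at 1 sec intervals; 15 concentrations, triplicate.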
# [5] = p53 small molecule agonists, cell-based qHTS assay with human liver microsomes: qHTS cell viability counter screen (AID 1963579); also: nearly all actives have a fitted effect of over 45% in size; also: potency is read from the fitted curve at half-maximal effect
# Summary of the method: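 Seed p53RE-bla cells at 4,000 per well; incubate 5 h at 37 C; add compound, human liver microsomes and NADPH; incubate 16 h at 37 C; add CellTiter-Glo; after 30 min at room temperature, read luminescence.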
# [6] = p53 small molecule agonists, cell-based qHTS assay with rat liver microsomes: qHTS cell viability counter screen (AID 1963580); also: nearly all actives have a fitted effect of over 45% in size; also: potency is read from the fitted curve at half-maximal effect
# Summary of the method: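 Viability is assessed in parallel with the p53 reporter read: HCT-116 p53RE-bla cells receive compounds plus rat microsomes and NADPH (0.5 mg/mL final apiece), incubate 16 h at 37 C, and then CellTiter-Glo luminescence is recorded.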
# [7] = p53 small molecule agonists, cell-based qHTS assay: qHTS cell viability counter screen (AID 1963581); also: nearly all actives have a fitted effect of over 45% in size; also: potency is read from the fitted curve at half-maximal effect
# Summary of the method: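 p53RE-bla HCT-116 cells, compounds added 5 h after plating and incubated 16 h at 37 C. Cytotoxicity measured in the same wells as intracellular ATP by CellTiter-Glo luminescence after 30 min at room temperature.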
# [8] = molecular target: 5-hydroxytryptamine receptor 2A (Homo sapiens) (UniProt P28223); assay: 5-hydroxytryptamine receptor 2A (HTR2A) small molecule agonists, cell-based qHTS assay (AID 1963587); also: nearly all actives have a fitted effect of over 30% in size; also: potency is read from the fitted curve at half-maximal effect
# Chain of 5-hydroxytryptamine receptor 2A (Homo sapiens) (P28223 whole entry, looked up): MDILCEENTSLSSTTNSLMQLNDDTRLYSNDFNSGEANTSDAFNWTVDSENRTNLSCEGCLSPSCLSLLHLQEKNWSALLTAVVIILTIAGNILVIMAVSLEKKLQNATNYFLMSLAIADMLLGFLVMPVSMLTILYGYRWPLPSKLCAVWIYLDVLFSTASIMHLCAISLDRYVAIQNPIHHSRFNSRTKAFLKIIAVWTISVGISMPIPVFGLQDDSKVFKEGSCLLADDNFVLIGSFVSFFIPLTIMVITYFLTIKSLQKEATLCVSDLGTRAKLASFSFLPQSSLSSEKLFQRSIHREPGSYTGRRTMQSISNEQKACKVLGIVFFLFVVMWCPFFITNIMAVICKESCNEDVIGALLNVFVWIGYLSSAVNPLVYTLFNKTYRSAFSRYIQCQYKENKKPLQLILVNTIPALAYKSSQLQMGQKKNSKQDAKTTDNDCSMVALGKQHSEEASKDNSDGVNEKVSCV
# Summary of the method: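 CHO cells stably expressing human HTR2A, plated 18 h, loaded with calcium dye 1 h at 37 C. Agonist mode: compounds added and intracellular calcium fluorescence recorded kinetically for 2 min at 1 sec intervals.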
# [9] = molecular target: Muscarinic acetylcholine receptor M1 (Homo sapiens) (UniProt P11229); assay: Cholinergic receptor muscarinic 1 (CHRM1) small molecule antagonists, cell-based qHTS assay (AID 1963588); also: nearly all actives have a fitted effect of over 40% in size
# Chain of Muscarinic acetylcholine receptor M1 (Homo sapiens) (P11229 whole entry, looked up): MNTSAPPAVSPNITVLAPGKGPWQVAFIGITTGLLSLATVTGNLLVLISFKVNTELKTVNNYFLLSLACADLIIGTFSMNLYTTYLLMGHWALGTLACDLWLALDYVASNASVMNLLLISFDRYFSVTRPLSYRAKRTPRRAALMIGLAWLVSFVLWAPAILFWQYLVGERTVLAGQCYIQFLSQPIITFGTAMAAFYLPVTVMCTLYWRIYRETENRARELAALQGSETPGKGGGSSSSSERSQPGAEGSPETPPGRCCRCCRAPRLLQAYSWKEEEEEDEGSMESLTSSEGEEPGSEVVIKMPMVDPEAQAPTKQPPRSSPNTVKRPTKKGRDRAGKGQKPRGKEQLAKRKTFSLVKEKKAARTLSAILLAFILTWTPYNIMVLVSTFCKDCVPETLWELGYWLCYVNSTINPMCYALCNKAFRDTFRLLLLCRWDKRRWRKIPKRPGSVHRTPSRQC
# Summary of the method: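 CHRM1-CHO calcium-flux assay, antagonist mode. Cells were seeded 18 h, dye-loaded 1 h at 37 C and given compound for 5 min at RT, then acetylcholine was added at 50nM. FDSS fluorescence was read 3 min; 15 concentrations, three runs.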
# [10] = cAMP Responsive Elements (CRE) small molecule antagonists, cell-based qHTS assay (AID 1963591; active = well fitted inhibition curve with a large enough effect in the signal ratio in the repeat runs, not every such curve was filed as active; the % refers to the signal ratio; also: potency is read from the fitted curve at half-maximal effect)
# Summary of the method: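 CRE-bla HEK293T cells plated 18 h, then given compound plus NKH477 at 0.25 uM final for 3 h at 37C. Beta-lactamase reporter read with LiveBLAzer B/G FRET substrate after 2 h at room temperature.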
# [11] = molecular target: Beta-2 adrenergic receptor (Homo sapiens) (UniProt P07550); assay: Adrenergic beta2 receptor (ADRB2) small molecule antagonists, cell-based qHTS assay (AID 1963592); also: series mostly up to about 92 µM; nearly all actives have a fitted effect of over 50% in size
# Chain of Beta-2 adrenergic receptor (Homo sapiens) (P07550 whole entry, looked up): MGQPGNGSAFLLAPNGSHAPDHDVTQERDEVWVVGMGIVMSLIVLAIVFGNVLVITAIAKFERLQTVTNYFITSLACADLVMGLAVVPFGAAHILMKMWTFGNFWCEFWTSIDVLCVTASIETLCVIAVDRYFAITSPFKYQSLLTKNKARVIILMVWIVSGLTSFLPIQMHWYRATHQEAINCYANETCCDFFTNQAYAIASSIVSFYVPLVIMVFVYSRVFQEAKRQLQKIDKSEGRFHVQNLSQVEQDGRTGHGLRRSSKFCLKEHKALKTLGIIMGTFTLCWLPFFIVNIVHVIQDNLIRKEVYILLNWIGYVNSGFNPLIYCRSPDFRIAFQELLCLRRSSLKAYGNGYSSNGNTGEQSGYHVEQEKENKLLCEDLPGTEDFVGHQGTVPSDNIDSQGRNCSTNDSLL
# Summary of the method: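 Cells (CHO, stable ADRB2 overexpression) incubated 18-20hr at 37C; compounds added from DMSO; agonist mix (1nM isoproterenol, 100uM IBMX, 25uM Ro-20-1724) added; 0.5hr RT; d2-cAMP and anti-cAMP-cryptate added; 1hr RT; 665/615 nm read.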
# [12] = molecular target: Beta-2 adrenergic receptor (Homo sapiens) (UniProt P07550); assay: Adrenergic beta2 receptor (ADRB2) small molecule agonists, cell-based qHTS assay (AID 1963593);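 also: CHO cells stably overexpressing human ADRB2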
# Summary of the method: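 CHO cells stably over-expressing ADRB2 were plated overnight at 37C, then dosed with compounds plus a stimulation mix containing 100uM IBMX and 25uM Ro-20-1724 for 0.5hr at room temperature. cAMP was measured by HTRF competition, 1hr.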
# [13] = molecular target: D(2) dopamine receptor (Homo sapiens) (UniProt P14416); assay: Dopamine D2 receptor (DRD2) small molecule agonists, cell-based qHTS assay (AID 1963594); also: nearly all actives have a fitted effect of over 35% in size; also: potency is read from the fitted curve at half-maximal effect
# Chain of D(2) dopamine receptor (Homo sapiens) (P14416 whole entry, looked up): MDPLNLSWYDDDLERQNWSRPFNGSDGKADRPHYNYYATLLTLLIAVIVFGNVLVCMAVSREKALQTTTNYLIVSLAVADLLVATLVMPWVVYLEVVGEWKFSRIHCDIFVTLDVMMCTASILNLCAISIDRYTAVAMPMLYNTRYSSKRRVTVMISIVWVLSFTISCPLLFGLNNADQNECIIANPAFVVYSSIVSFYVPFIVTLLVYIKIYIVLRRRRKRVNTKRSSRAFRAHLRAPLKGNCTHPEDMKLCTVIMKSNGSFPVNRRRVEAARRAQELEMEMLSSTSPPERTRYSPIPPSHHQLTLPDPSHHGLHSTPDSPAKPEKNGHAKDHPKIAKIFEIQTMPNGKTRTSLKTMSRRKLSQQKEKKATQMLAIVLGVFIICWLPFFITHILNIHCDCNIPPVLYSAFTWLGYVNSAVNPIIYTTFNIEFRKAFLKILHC
# Summary of the method: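 HEK293 cells stably expressing human DRD2, pre-treated with PDE inhibitor Ro20-1724 (0.1 mM final) and compound 10 min at room temperature, then stimulated with NKH477 (200nM […]) for 30 min. cAMP read by HTRF (665/620 nm).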
# [14] = molecular target: D(2) dopamine receptor (Homo sapiens) (UniProt P14416); assay: Dopamine D2 receptor (DRD2) small molecule antagonists, cell-based qHTS assay (AID 1963595; active = well fitted inhibition curve with a large enough effect in the signal ratio in the repeat runs, with a control signal flat; the % refers to the signal ratio; also: potency is read from the fitted curve at half-maximal effect)
# Summary of the method: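 HEK293 cells stably expressing DRD2 were preincubated with 0.1 mM Ro20-1724, then with compound for 10 min at room temperature. Cells were stimulated with 200 nM NKH477 plus 12 nM quinpirole for 30 min, and cAMP was read by HTRF.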
# [15] = molecular target: 5-hydroxytryptamine receptor 2A (Homo sapiens) (UniProt P28223); assay: 5-hydroxytryptamine receptor 2A (HTR2A) small molecule antagonists, cell-based qHTS assay (AID 1963586); also: nearly all actives have a fitted effect of over 45% in size
# Summary of the method: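 Antagonist-mode intracellular calcium assay: DOI (4 nM) added after 5 min compound pre-incubation at room temperature to dye-loaded HTR2A-CHO cells. Fluorescence followed for 3 min, sampled every second.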
# [16] = molecular target: Muscarinic acetylcholine receptor M1 (Homo sapiens) (UniProt P11229); assay: Cholinergic receptor muscarinic 1 (CHRM1) small molecule agonists, cell-based qHTS assay (AID 1963589); also: nearly all actives have a fitted effect of over 35% in size
# Summary of the method: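 CHO cells stably expressing human CHRM1 were loaded with calcium dye for 1 h at 37 C, then compound was added in agonist mode. Intracellular calcium fluorescence was followed kinetically at 1 s intervals. Fifteen concentrations were tested in three independent runs.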
# [17] = p53 small molecule agonists, cell-based qHTS assay with human liver microsomes (AID 1963577)
# Summary of the method: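 Cells carrying a p53-responsive bla reporter were rested 5 h (37 C, 5% CO2) before compound transfer. Human liver microsomes plus NADPH, 0.5 mg/mL final apiece, supplied metabolism during the 16 h 37 C exposure.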
# [18] = p53 small molecule agonists, cell-based qHTS assay with rat liver microsomes (AID 1963578)
# Summary of the method: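 Fluorescence from a beta-lactamase reporter under a p53 response element was measured after cells had been incubated 16 h at 37 C with test compound and rat liver microsomes plus NADPH (0.5 mg/mL final each).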
# [19] = p53 small molecule agonists, cell-based qHTS assay (AID 1963582; active = well fitted activation curve with a large enough effect in the signal ratio in the repeat runs, not every such curve was filed as active; the % refers to the signal ratio; also: potency is read from the fitted curve at half-maximal effect)
# Summary of the method: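 p53RE-bla reporter cells, compounds added in DMSO after 5 h plating, incubated 16 h at 37 C. Beta-lactamase read via 2 h room-temperature LiveBLAzer B/G FRET substrate, fluorescence intensity.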
# [20] = cAMP Responsive Elements (CRE) small molecule agonists, cell-based qHTS assay (AID 1963590)
# Summary of the method: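 CRE-bla HEK 293T cells, 2,000/well in DMEM with 10% dialyzed FBS and 25 mM HEPES, pre-incubated 18 h at 37 C, then exposed to compound 3 h at 37 C. Beta-lactamase reporter read with LiveBLAzer B/G FRET substrate after 2 h at room temperature.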
SMILES,Potency [1],Potency [2],Potency [3],Potency [4],Potency [5],Potency [6],Potency [7],Potency [8],Potency [9],Potency [10],Potency [11],Potency [12],Potency [13],Potency [14],Potency [15],Potency [16],Potency [17],Potency [18],Potency [19],Potency [20]
CCCCCCCCCCCCOCCO,inactive,27.3 µM (active),inactive,inactive,20.4 µM (active) and inactive,inactive,inactive,inactive,inactive,inactive,inactive,inactive,inactive,inactive,–,–,–,–,–,–
CCN(CC)c1ccc(C(=O)c2ccccc2C(=O)O)c(O)c1,inactive,inactive,inactive,inactive,inactive,inactive,inactive,inactive,inactive,–,inactive,–,inactive,inactive,inactive,inactive,–,–,–,–
CCCCCCCCCCCCCCCC,inactive,inactive,inactive,–,–,inactive,inactive,inactive,inactive,inactive,inactive,inactive,inactive,inactive,inactive,inactive,inactive,inactive,inactive,inactive
COc1cccc2c1C(=O)c1c(O)c3c(c(O)c1C2=O)C[C@@](O)(C(=O)CO)C[C@@H]3O[C@H]1C[C@H](N)[C@H](O)[C@H](C)O1,7.5 µM (active),2.73 µM (active) and 6.68 µM (active),inactive,inactive,inactive,–,inactive,–,–,26.6 µM (active),–,–,–,–,–,–,inactive,inactive,0.457 µM (active),inactive
O=C(O)CNc1ccccc1,inactive,inactive,inactive,inactive,inactive,–,inactive,inactive,inactive,inactive,inactive,inactive,inactive,inactive,inactive,–,inactive,inactive,inactive,inactive
COc1ccc(C(=O)NCc2ccc(OCCN(C)C)cc2)cc1OC,inactive,inactive,inactive,inactive,–,inactive,inactive,inactive,inactive,inactive,inactive,inactive,inactive,inactive,inactive,inactive,inactive,inactive,inactive,inactive
CC(=C(CCOC(=O)C(C)C)SSC(CCOC(=O)C(C)C)=C(C)N(C=O)Cc1cnc(C)nc1N)N(C=O)Cc1cnc(C)nc1N,inactive,inactive,inactive,–,inactive,inactive,inactive,inactive,inactive,inactive,inactive,–,inactive,–,inactive,inactive,inactive,inactive,inactive,inactive
O=C(O)c1ccc(C(=O)O)c(C(=O)O)c1,inactive,inactive,inactive,inactive,inactive,inactive,inactive,inactive,inactive,inactive,inactive,–,inactive,inactive,inactive,inactive,–,–,–,inactive
O=[N+]([O-])c1ccc(CCO)cc1,inactive,inactive,inactive,–,inactive,inactive,inactive,inactive,inactive,inactive,inactive,–,–,inactive,inactive,inactive,inactive,inactive,–,inactive
CN/C(=C\[N+](=O)[O-])NCCSCc1ccc(CN(C)C)o1,inactive,inactive,inactive,inactive,–,–,inactive,–,–,inactive,inactive,–,inactive and 17.4 µM (active),inactive,–,–,–,–,inactive,inactive
CCCCC(CC)COC(=O)CC(C(=O)OCC(CC)CCCC)S(=O)(=O)O (stereo unspecified),26.3 µM (active),inactive,inactive,inactive,44 µM (active) and inactive,35 µM (active),39.2 µM (active),42 µM (active) and 43.6 µM (active),inactive,inactive,inactive,inactive,inactive,inactive and 61.1 µM (active),inactive,–,inactive,–,–,–
N#CCC(=O)O,inactive,inactive,–,inactive,inactive,inactive,inactive,inactive,inactive,–,inactive,inactive,inactive,inactive,inactive,inactive,inactive,inactive,inactive,inactive
CCn1cc(C(=O)O)c(=O)c2cnc(N3CCNCC3)nc21,inactive,inactive,inactive,inactive,inactive,inactive,inactive,inactive,inactive,inactive,inactive,–,inactive,inactive,inactive,inactive,–,inactive,inactive,inactive
